ELG1 genotox = genotoxicity induction in ELG1-luciferase HEK293T cells | HEK293T ELG1-luciferase reporter, luminescence, 16 h | AID 504466 | 330,000 compounds, 1.3% hits | Potency, µM (top dose mostly 46 µM), for inactives: top-dose activity change, positive = activation, usual class: activators; note: % of control where 0% means no effect; nearly all actives have a fitted effect of over 60% in size
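ELG1-luciferase HEK293T cells, 2,000/well; compound pinned in; 16 hr, 37 °C, 5% CO2; ONE-Glo, 30 min RT; luminescence on CCD imager.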
FLuc counter = firefly luciferase modulation, counter-screen for miR-21 project; P08659; purified FLuc, Km substrates, luminescence inhibition; Potency, µM (doses to about 57.5 µM), for the others: top-dose activity change, negative = inhibition, usual class: inhibitors; 360,000 compounds, 6.9% hits;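 note: plate controls were vehicle for no effect and reference inhibitor for full effect; nearly all actives have a fitted effect of over 55% in size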
Target sequence (P08659 whole entry, looked up): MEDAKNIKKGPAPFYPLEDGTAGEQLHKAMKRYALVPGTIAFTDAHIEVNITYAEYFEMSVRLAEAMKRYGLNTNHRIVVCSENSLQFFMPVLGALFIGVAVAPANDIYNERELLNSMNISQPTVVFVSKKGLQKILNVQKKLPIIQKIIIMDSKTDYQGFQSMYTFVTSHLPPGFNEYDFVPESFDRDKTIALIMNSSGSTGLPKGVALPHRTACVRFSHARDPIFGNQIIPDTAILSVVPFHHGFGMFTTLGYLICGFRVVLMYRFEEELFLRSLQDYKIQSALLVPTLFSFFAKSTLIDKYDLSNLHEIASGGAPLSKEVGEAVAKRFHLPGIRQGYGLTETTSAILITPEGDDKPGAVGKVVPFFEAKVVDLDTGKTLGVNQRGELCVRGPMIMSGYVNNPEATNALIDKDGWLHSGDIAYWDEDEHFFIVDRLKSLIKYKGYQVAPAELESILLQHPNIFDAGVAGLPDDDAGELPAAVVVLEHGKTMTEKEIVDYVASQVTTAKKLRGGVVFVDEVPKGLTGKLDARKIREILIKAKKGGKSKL
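Biochemical qHTS of compounds, final roughly 60 µM downward over six points, against 10 nM purified firefly luciferase using Km concentrations of substrates (10 uM D-luciferin, 10 uM ATP) in Tris acetate pH 7.5 buffer; luminescence output.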
Luc counter = Kinase-Glo luciferase inhibition (counter-screen); Q27757; Kinase-Glo luciferase, ATP luminescence, 8 min; AID 1379; Potency, µM (doses to about 38.3 µM), inactives show at the top dose activity change, negative = inhibition, most hits filed as inhibitors; 200,000 compounds, 0.28% hits; note: % is set by controls: 0 for no effect and ±100 for the full control effect; nearly all actives have a fitted effect of over 60% in size
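Compounds were added to a substrate mix at pH 7.2 (50 mM imidazole, 10 uM ATP, within the enzyme's linear range), followed by Kinase-Glo detection reagent; luminescence was measured after 8 minutes at ambient temperature.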
NPC1 prom act = NPC1 promoter activation. Huh7 NPC1 promoter luciferase reporter, 24 h. 320,000 compounds, 2.4% hits. Potency, µM (doses to about 9.22 µM), for inactives: top-dose activation, most hits filed as activators; note: % of control where 0% means no effect; nearly all actives have a fitted effect of over 60% in size
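Cells: Huh7 expressing luciferase under the NPC1 promoter, 1500/well. Seeded 2 h, compound added, incubated 24 h at 37 °C. Luciferase reagent, 10 min ambient, then luminescence.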
SMN2 splice enh = increases expression of the SMN2 splice variant; HEK293 SMN2-luciferase splicing reporter, luminescence, 30-36 h; Potency, µM (top dose mostly 46.1 µM), inactives show top-dose activity change, positive = activation, hits mostly activators; 210,000 compounds, 2.8% hits; AID 1458; note: % of control where 0% means no effect; nearly all actives have a fitted effect of over 55% in size
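HEK293 cells carry an SMN2 […]–luciferase reporter in which exon 7 inclusion puts luciferase in frame. Cells were plated 10-12 h before compound addition, then incubated 30-36 h at 37C. ONE-Glo luminescence was read; sodium butyrate at 4.5 mM final served as control.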
Rab9 promoter act = activates the Rab9 promoter; Huh7 Rab9 promoter-luciferase reporter, luminescence, 24 h; Potency, µM (series often up to 9.22 µM), for the others: at the highest dose activation, negative = inhibition, usual class: activators; 320,000 compounds, 2.8% hits; note: % of control where 0% means no effect; nearly all actives have a fitted effect of over 60% in size
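Luciferase signal after 10 min detection reagent at ambient indicates Rab9 promoter upregulation; stably transfected Huh7 cells were treated 24 h with compound in DMSO at 37 °C, 5% CO2.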
Active calls of the source: *; ? = inconclusive; . = no result given; [ ] = another dose, or the depositor's remark. Only some compounds are listed: those with a hit (about 7.4% of all), similar ones and a draw of the others. Calls come from the whole dose curve; as a rule, active = well fitted curve in the direction sought with a large enough effect; inconclusive = small, poorly fitted or top-dose-only effect, or another doubt; inactive = no such curve, though single readings can be large; an effect the other way counts as inactive or inconclusive. Potency is the fitted concentration of half-maximal effect.

SMILES | ELG1 genotox | FLuc counter | Luc counter | NPC1 prom act | SMN2 splice enh | Rab9 promoter act
COC(=O)[C@@H](NC(=O)O[C@@H]1C(=O)c2cc(OC)ccc2O[C@H]1c1ccc(OC)c(Br)c1)C(C)C | . | . | -1% | . | 12% | .
O=S(=O)(c1cc(F)ccc1F)N1CCC2(CC1)OCCO2 | 9.2µM* | 12µM* | . | 3.5µM* | . | 4µM*
O=C(COC(=O)C1CC1)Nc1ccc(Oc2ccccc2)cc1 | -2% | 21µM* | -5% | -2% | 6% | ?
C/C(=C\C(=O)c1cccnc1)Nc1ccc(O)cc1 | 16µM* | 17µM* | -3% | ? | 27% | ?
COc1ccccc1C(=O)Nc1cc(-c2ccc(C)cc2)no1 | ? | 6µM* | . | ? | ? | ?
O=C(CSc1ccccn1)Nc1ccc2c(c1)OCCO2 | ? | 8.5µM* | . | 4µM* | . | 2.5µM*
COCCn1c(C)cc(/C=C2/SC(=O)N(C(C)C(=O)OC)C2=O)c1C (configuration not stated) | 8.2µM* | 2.4µM* | . | 1.4µM* | . | 1.6µM*
COc1ccc(/C=C2\CCC(C3CCCC3)C2=O)c(OC)c1OC (configuration not stated) | 11% | 24µM* | . | -4% | . | 0%[1.84 µM]
CCCCC(=O)Nc1ccc(C(=O)Nc2nc(CC(=O)OCC)cs2)cc1 | -1% | 19µM* | 19% | -3% | -12% | -4%
O=C(Nc1ccc(OC(F)(F)F)cc1)c1n[nH]c(Cn2cncn2)n1 | 2% | 12µM* | 0% | -2% | 3% | 0%
CCCCc1nc2c(c3c1C[C@H](C)OC3)CN(C(=O)Nc1cccc(C#N)c1)CC2 | . | . | 0%[7.66 µM] | . | 0%[9.22 µM] | .
CCC1=C(OC(=O)N(CC)CC)N2C(=O)OC(=NCCOC)[C@]2(C)[C@H]2C1=CC[C@H]1C(=O)N(CC)C(=O)[C@H]12 | . | . | -6% | . | -2% | .
CCC(C)O (configuration not stated) | . | . | . | . | 4% | .
C=CCSc1n[nH]c(-c2ccc(OC)cc2)n1 | 3.3µM* | 15µM* | -8% | 2.8µM* | 14µM* | 2µM*
c1ccc(-c2nnc(NC3=NCCC3)o2)cc1 | 1.8µM* | 6µM* | ? | ? | 8.9µM* | 0.35µM*
CCOC(=O)C1=C(Cc2ccc(OC)cc2)C(=O)c2ccccc2C1=O | 28% | 11µM* | 14% | -14% | -26% | 1%
O=C(N/N=C/c1ccncc1)c1cnccn1 | 6% | -8% | . | -2% | . | 0%
CN1CCN(CCc2nc3cc(NC(=O)c4ccco4)ccc3n2C)CC1 | 2% | 4% | . | -3% | . | 1%
Cc1ccccc1CNC(=O)Cc1ccccc1[N+](=O)[O-] | ? | 17µM* | -1% | ? | 14µM* | 4µM*
COC(=O)/C=C/COc1ccccc1[N+](=O)[O-] | 15% | 21µM* | -3% | 24% | 9% | ?
Cc1cccc(C(=O)Nc2ccccc2C(=O)OCc2cc(=O)n3nc(C4CC4)sc3n2)c1 | . | -5% | . | . | . | .
O=C(Cc1ccccc1F)Nc1nc2ccccc2[nH]1 | 10% | -17% | 2% | 11% | 18% | 22%
COCc1oc2ccc(NS(=O)(=O)c3ccc(C)cc3)cc2c1C(=O)OC | . | ? | . | . | -12% | .
Cc1ccc2nc(NC(=O)CCCc3nc4ccccc4s3)sc2c1 | ? | 17µM* | -1% | -20% | 23% | -19%
Cc1cc(=O)[nH]c(N/N=C/c2ccc(F)cc2)n1 | 7% | ? | . | 16% | . | 23%
SMILES | ELG1 genotox | FLuc counter | Luc counter | NPC1 prom act | SMN2 splice enh | Rab9 promoter act
COc1cc(/C=N\Nc2nc3ccccc3o2)cc(OC)c1OC | 12% | ? | -5% | ? | 4% | 24%
O=C(CSc1nc2ccccc2o1)N1c2ccccc2Sc2ccccc21 | 3% | 5% | 5% | -2% | . | 0%
Cc1ccc(-c2cc(C(=O)N3CCN(c4ccc(F)cc4)CC3)c3ccccc3n2)o1 | -7% | 3.4µM* | -8% | 2% | 14% | 16%
CC(C)[C@@H]1CC[C@@H](C)C[C@@H]1P(=O)(c1ccccc1)c1ccccc1 | . | . | . | -8%[46.1 µM] | . | -4%[46.1 µM]
O=C(Nc1cccc(-c2cn3c(n2)SCC3)c1)c1ccc2c(c1)OCO2 | -10% | 11µM* | -3% | 26% | 19% | ?
COc1ccc(OC)c(NC(=O)c2ccc3c(c2)c(C)c(C)n3Cc2ccc(F)cc2)c1 | . | -9% | . | . | . | .
CCc1ccc2nc(N3CCN(C(=O)c4ccco4)CC3)sc2c1 | . | 11µM* | . | . | . | .
CCOc1ccc2nc(N3C(=O)CNC3=S)sc2c1 | 21µM* | 0.85µM* | . | 0.71µM* | . | 0.56µM*
NC(=O)c1ccccc1NS(=O)(=O)c1cccs1 | -1% | 4% | 3% | -1% | . | -2%
CC(C)(C)c1ccc(C(=O)c2c[nH]c(C(=O)NCCCn3ccnc3)c2)cc1 | 1% | 19µM* | 1% | 24% | -50% | 5%
Cc1cc(O)ccc1N/C=C/c1onc(C)c1[N+](=O)[O-] | ? | ? | -10% | 3.2µM* | 20µM* | 2.5µM*
O=C(Nc1ccccc1NC(=O)NC1CCCCC1)NC1CCCCC1 | -31% | ? | -2% | -5% | -78% | -7%
CCCC(=O)Nc1nnc(CCc2ccccc2)s1 | -3% | -5% | . | 4% | . | 5%
Cc1cc(Nc2ccccc2F)n2nc(-c3ccccc3)nc2n1 | . | ? | . | . | -13% | .
CCN1CCC2(CCN(C(=O)c3cc(COc4cc(C)ccc4C)on3)C2)C1 (configuration not stated) | 0% | 0% | . | -7% | . | -2%
COC(=O)c1cc(-c2ccc(OC)cc2F)nc2nc(SC)[nH]c(=O)c12 | 0% | 15µM* | . | 3% | . | 2%
Cc1nn(-c2ccccc2)c(Cl)c1/C=N/NC(=O)c1cccnc1 | 9% | 13µM* | -1% | 0% | ? | 1%
CC(=O)C1=C(c2ccc(Br)cc2)N(C(C)=O)n2c(nnc2C2CCCCC2)S1 | . | -1% | . | . | . | .
Cc1cccc(C(=O)O/N=C(\N)c2ccc(Cl)cc2)c1 | ? | 1.9µM* | . | 0.4µM* | . | 1.8µM*
CN(C)c1ccc(/C=N\Nc2ccccn2)cc1 | 5.2µM* | 0.95µM* | . | 0.89µM* | . | 0.63µM*
CCc1ccc(CN(C(=O)Nc2cccc(Cl)c2)c2ccccn2)cc1 | . | -19% | . | . | . | .
COc1ccccc1Cn1cc(C(=O)c2ccc(C)cc2)c(=O)c2cc(C)ccc21 | . | -2% | . | . | 1% | .
COC(c1ccccc1)c1nnc(CCC(=O)N(C)C(C2CC2)C2CC2)o1 (configuration not stated) | ? | 13µM* | 8% | ? | . | 2.8µM*
CCCCc1nnc(NC(=O)CCSc2ccccc2)s1 | -1% | 0% | -1% | 4% | -14% | 0%
COc1cc(/C=C2\Oc3cc(O)ccc3C2=O)ccc1O | 23µM* | 8.5µM* | . | 3.2µM* | . | 4µM*
Cc1ccc(NC(=S)c2ccc3ccccc3n2)c(C)c1 | ? | 11µM* | . | 1.1µM* | . | 1.6µM*
